# Hits are enriched below; roughly 19% of the tested compounds scored in any of these assays.
# HT1080 IDH1KD tx – HT-1080 IDH1 knockdown cell toxicity (counter line); AID 686971; Potency, µM (titrated, usually from 46.1 µM), for inactives: at the highest dose activity, negative = toxicity, actives largely listed as cytotoxic; hit rate 2% among 360,000; HT-1080 IDH1 knockdown viability, ATP luminescence, 48 h;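 also: potency is read from the fitted curve at half-maximal effect; 0% = DMSO wells and -100% = cell-free medium wells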
#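 Knockdown cells (IDH1KD HT-1080) received compounds 2 h after plating at 750 cells/well and were kept 48 h at 37 °C in 5% FBS RPMI. A CellTiter-Glo luminescence read gave % activity for curve fitting.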
# DT40 TDP1 CPT – DT40-hTDP1 cell growth loss with CPT; chicken DT40 Tdp1-/-;hTDP1 cells + 20 nM CPT, ATP luminescence, 48 h; Potency, µM (doses to about 46.2 µM), inactives show top-dose activity change, negative = growth inhibition, most hits filed as inhibitors; hit rate 12% among 420,000; AID 686979; also: potency is read from the fitted curve at half-maximal effect; nearly all actives have a fitted effect of over 55% in size
#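 Cell growth measured by CellTiter-Glo luminescence after a minimum 48 h, 37 C compound exposure with 20 nM CPT in Tdp1-knockout DT40 cells stably expressing hTDP1, seeded 400/well; qHTS titration format.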
# IL-1B inflam inh – inflammasome signaling inhibition, IL-1 beta readout | THP-1 LPS/ATP IL-1B secretion, AlphaLISA, 16 h; active compounds read low | activity change, % at 57.5 µM | hit rate 4.7% among 360,000; in the data active = activity change below about -50%; inconclusive = mostly about -30% to -49%
#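 THP-1 cells pretreated 1 hr with compounds (up to 57.5 uM final), then stimulated with LPS (250 ng/mL final) plus ATP (1.25 mM final); secreted IL-1B measured by AlphaLISA after 16 hr, decreased signal indicating inhibition.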
# DT40 TDP1 no CPT – qHTS for Inhibitors of human tyrosyl-DNA phosphodiesterase 1 (TDP1): qHTS in cells in absence of CPT | DT40 Tdp1-/- hTDP1 cells, no CPT, ATP luminescence, 48 h | Potency, µM (series often up to 46.2 µM), without a hit: top-dose activity change, negative = growth inhibition, actives largely listed as inhibitors | hit rate 15% among 420,000 | AID 686978, 2013; also: potency is read from the fitted curve at half-maximal effect; nearly all actives have a fitted effect of over 55% in size
#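 Stably hTDP1-transfected Tdp1-null chicken DT40 cells were treated with library compounds minus camptothecin and grown for at least 48 hr at 37 °C, after which cellular ATP was quantified by luminescence.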
# HT1080-NT tox – kills 2HG-producing HT-1080-NT fibrosarcoma cells | Potency, µM (series often up to 46.1 µM), without a hit: at the highest dose activity, negative = less viability, usual class: cytotoxic | AID 686970 | HT-1080-NT fibrosarcoma viability, CellTiter-Glo ATP luminescence, 48 h | hit rate 1.6% among 360,000;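 also: NT is the 2HG producing partner of a matched IDH1 knockdown line; potency is read from the fitted curve at half-maximal effect; 0% = DMSO-treated cells and -100% = media-only wells without cells; nearly all actives have a fitted effect of over 55% in size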
#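 HT-1080-NT; 750 cells/well; 5% FBS RPMI; 48 h compound, 37 degrees C; CellTiter-Glo luminescence; curve fitting and curve-class assignment.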
# * marks the source's active call; other numbers are inactive results; ? = inconclusive; . = no result shown; [ ] = another dose, or the depositor's remark. Unless noted, calls follow the shape of the dose curve; as a rule, active = well fitted curve in the direction sought with a large enough effect; inconclusive = small, poorly fitted or top-dose-only effect, or another doubt; inactive = no such curve, though single readings can be large; an effect the other way counts as inactive or inconclusive. Unless noted, % is scaled to controls: 0 for no effect and ±100 for the full control effect.
SMILES,HT1080 IDH1KD tx,DT40 TDP1 CPT,IL-1B inflam inh,DT40 TDP1 no CPT,HT1080-NT tox
CCC1(C)Cc2c(sc3c2c(=O)n(C)c2nnc(SCCc4ccccc4)n32)CO1 (stereo unspecified),-3.6%,?,1.9,23.1µM*,3.0%
CCCCCNC(=O)c1cn(CC)c2cc(N3CCN(C)CC3)c(F)cc2c1=O,?,-2.0%,-84.9*,?,16.4µM*
COc1ccc(S(=O)(=O)N2CCCC2=O)cc1N(C)S(C)(=O)=O,-0.1%,-0.1%,25.1,13.7%,-0.1%
CCOc1cc(NC(=O)c2ccco2)c(OCC)cc1NC(=O)Cc1cccc(OC)c1,-17.0%,?,-21.4,25.9µM*,-8.7%
c1nc(NC2CCNCC2)c2cc(-c3ccc4c(c3)OCO4)ccc2n1,.,?,.,14.6µM*,.
CCc1ccc(S(=O)(=O)c2cn(C)c3cc(OC)c(OC)cc3c2=O)cc1,-1.9%,?,0.0,?,-2.4%
NC(=O)c1cccn1-c1ncc(C(F)(F)F)cc1Cl,14.3%,-5.9%,2.8,-14.4%,12.9%
COc1cc(/C=C/C(=O)Nc2nc3ccc(S(=O)(=O)N(C)C)cc3s2)cc(OC)c1OC,6.51µM*,?,28.4,?,?
Cc1ccc(N=Nc2c(N)n[nH]c2N)cc1,19.8%,2.1%,-64.0*,-6.3%,13.2%
CCOC(=O)CSc1nc2ccccc2c(=O)n1CC1CCCC1,-4.6%,10.3µM*,-5.7,14.6µM*,-2.5%
CCOc1cccc(=O)c2c(C)n(CC(=O)c3ccccc3)c(C)c12,-4.4%,?,-59.4*,?,-7.1%
Cc1ccccc1CSCC(=O)N1CCN(c2ccccc2)CC1,5.8%,-13.2%,-7.6,?,9.9%
CC1(C(=O)Nc2cnc3ccccc3c2)CCN1CCc1ccccc1 (stereo unspecified),-25.0%,?,-26.9,18.4µM*,?
Cc1ccc(NC(=O)Cn2c(=O)n(CC(=O)NCCc3ccccc3)c(=O)c3ccccc32)cc1,.,-24.5%,.,-13.6%,.
CCCC1CCc2c(sc(N)c2C(N)=O)C1 (stereo unspecified),20.3%,16.4µM*,-8.8,20.6µM*,11.0%
Cc1nnc(SCC(=O)Nc2ccc(Br)cc2)[nH]c1=O,.,-18.6%,.,-14.3%,.
Cc1cn(-c2cccnc2)c(C)c1CNC[C@H]1O[C@@H](n2cnc3c(N)ncnc32)[C@H](O)[C@@H]1O,0.1%,18.4µM*,27.6,9.2µM*,4.6%
Cc1ccc2nc(SCC(=O)Nc3ccc4c(c3)CCC4)[nH]c2c1,-20.8%,18.4µM*,0.0,?,-27.6%
Oc1ccc(-c2[nH]ncc2-c2cccc3cccnc23)c(O)c1,?,23.1µM*,-24.9,?,?
COc1cccc(-c2nc(CS(=O)(=O)CC(=O)NCc3ccccc3)c(C)o2)c1,-1.2%,?,-6.5,?,-0.3%
CC(C)NC(=O)c1c(CSc2ccccc2)noc1C(=O)NCc1ccccc1,-0.6%,-10.6%,0.0,?,-7.3%
O=C(NCCN1CCOCC1)c1cc([N+](=O)[O-])cc([N+](=O)[O-])c1,10.6%,6.0%,21.7,5.5%,15.6%
CCC[C@@H](CNC)NC[C@H](Cc1ccccc1)NCCCCc1ccccc1,?,9.2µM*,-70.2*,11.6µM*,?
COC(=O)CCN1CCC2CC1c1cc(-c3cccc(C)c3)ccc12 (stereo unspecified),-0.4%,?,-7.8,-14.7%,-3.6%
Oc1ccc2ccccc2c1-c1sc(Nc2ccccc2)n[n+]1-c1ccc(F)cc1,-14.5%,?,7.5,16.4µM*,0.0%
SMILES,HT1080 IDH1KD tx,DT40 TDP1 CPT,IL-1B inflam inh,DT40 TDP1 no CPT,HT1080-NT tox
CC12CCC(O)CC1=CCC1C2CCC2(C)C1CCC21CCC(=O)O1 (stereo unspecified),1.6%,?,-1.3,?,-2.0%
Cc1cccc(N2CCN(C(C(=O)NCc3ccccc3)c3ccc(F)cc3)CC2)c1C (stereo unspecified),?,23.1µM*,13.3,20.6µM*,?
CC(=O)c1ccc(S(=O)(=O)Nc2ccc(C(=O)N(C)CC(=O)Nc3cccc(C)c3C)cc2)cc1,-1.3%,-8.8%,11.1,-2.9%,-2.7%
Cc1ccccc1CNC(=O)C1CCN(c2nn3cc(-c4ccc(F)cc4)nc3s2)CC1,.,-18.6%,.,-13.9%,.
CC1CC(C)CN(c2ccc(C(=O)NCc3ccc4c(c3)OCO4)cc2[N+](=O)[O-])C1 (stereo unspecified),10.6%,1.8%,?,-2.2%,1.4%
Cc1noc(C)c1S(=O)(=O)NC(=O)C1(C)CCN1C(=O)c1ccccc1CCc1ccccc1 (stereo unspecified),?,?,3.1,?,-20.8%
CCC/C(C#Cc1ccc(N(C)C)cc1)=C1/c2ccccc2C(=O)N1c1ccccc1,0.8%,14.6µM*,4.1,16.4µM*,2.0%
O=C(NNC1=C(C(=O)C(F)(F)F)CCC1)c1ccccc1Cl,?,1.3µM*,67.4,1.03µM*,14.6µM*
CC(NC(=O)c1cc(F)ccc1F)c1nnc2n1CCN(Cc1ccccc1O)CC2 (stereo unspecified),.,-15.6%,.,-26.9%,.
CC1(C)CC(CCNS(=O)(=O)c2ccccc2)(c2ccccc2)CCO1 (stereo unspecified),-2.3%,?,-11.9,?,-0.8%
Cc1cccc2cc(CN(Cc3ccc(F)cc3)C(=O)C(F)(F)F)c3nnnn3c12,1.4%,-29.9%,-13.3,?,1.5%
Cc1cccc(OCC(=O)Nc2ccc3c(c2)nc(CCNC(=O)c2ccco2)n3C)c1,.,23.1µM*,.,-28.8%,.
COc1cc(CN2CCC3(CCC(CNC(=O)c4ccco4)O3)CC2)ccc1O (stereo unspecified),.,11.8%,.,-2.6%,.
N=C1C(c2nc3ccccc3c(=O)[nH]2)=C(O)CN1CCO,11.2%,0.2%,5.4,-3.3%,20.9%
